PubChem BioAssay (EPA / NIEHS)
Values joined by “and” are separate entries in the source; they are usually repeats but may differ in a detail not shown here. Identical values can stand only once. Inconclusive results are not listed. Where a structure was tested more than once in an assay, its records may differ in their call. Active and inactive are the calls of the source. Rule for the calls, unless noted: active = hit-call score of the fitted dose curve at least 0.9, where 1 is the maximum; inactive = score below 0.9.

Columns and labels:
[1] = read-out: Tumor necrosis factor (Homo sapiens) (UniProt P01375); experiment: BSK_LPS_TNFa: BioMAP Diversity Plus: LPS Assay for Tumour Necrosis Factor alpha (TNFa) Biomarker Activity (AID 2283085); conditions: primary human HUVEC with PBMC; actives raise or lower the signal
In short: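 Read-out is ELISA of TNFa in primary human endothelial cell–PBMC co-cultures at 24 h after compound. Activity in either direction was fitted against DMSO.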

CD38, CD38 (gene 952) = experiment: BSK_SAg_CD38: BioMAP Diversity Plus: SAg Assay for CD38 Biomarker Activity (AID 2283087); conditions: primary human HUVEC with PBMC; actives raise or lower the signal
In short: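 Human HUVEC plus PBMC co-culture stimulated with superantigen; CD38 measured by ELISA 24 h after chemical dosing. Fluorescence read-out, bidirectional fit against DMSO; cytotoxicity tracked in parallel by SRB and Alamar Blue.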

[2] = read-out: Monocyte Chemoattractant Protein-1 (MCP1), CCL2 (gene 6347); experiment: BSK_SAg_MCP1: BioMAP Diversity Plus: SAg Assay for Monocyte Chemoattractant Protein-1 (MCP1) Biomarker Activity (AID 2283090); conditions: primary human HUVEC with PBMC; actives raise or lower the signal
In short: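 MCP-1 levels in the endothelial–PBMC SAg co-culture were quantified by ELISA at 24 h post-dosing; both increases and decreases versus DMSO scored. Cytotoxicity monitored by SRB total protein in parallel cultures.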

[3] = read-out: E-selectin (Homo sapiens) (UniProt P16581); experiment: BSK_SAg_Eselectin: BioMAP Diversity Plus: SAg Assay for Eselectin Biomarker Activity (AID 2283091); conditions: primary human HUVEC with PBMC; actives raise or lower the signal
In short: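 E-selectin ELISA readout at 24 h post-dosing in human umbilical vein endothelial cell/PBMC co-culture; gain or loss of signal fitted relative to DMSO baseline.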

[4] = read-out: Monokine induced gamma interferon (MIG), CXCL9 (gene 4283); experiment: BSK_SAg_MIG: BioMAP Diversity Plus: SAg Assay for Monokine induced gamma interferon (MIG) Biomarker Activity (AID 2283092); conditions: primary human HUVEC with PBMC; actives raise or lower the signal
In short: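 Values reflect bidirectional fitting of ELISA-measured MIG against DMSO vehicle, taken 24 h after dosing of a co-culture of human umbilical vein endothelial cells and peripheral blood mononuclear cells.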

[5] = read-out: Interleukin-8 (IL8), CXCL8 (gene 3576); experiment: BSK_SAg_IL8: BioMAP Diversity Plus: SAg Assay for Interleukin-8 (IL8) Biomarker Activity (AID 2283094); conditions: primary human HUVEC with PBMC; actives raise or lower the signal
In short: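 ELISA read-out of IL-8 in a primary human vascular co-culture (umbilical vein endothelium plus PBMC), taken 24 h after compound addition. Values derive from bidirectional fits against DMSO negative controls.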

[6] = BSK_SAg_Proliferation: Cell Proliferation Assessment in the BioMAP Diversity Plus: SAg Assay (AID 2283095); conditions: primary human HUVEC with PBMC;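 note: relative cell number as total protein by SRB absorbance in sub-confluent culture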
In short: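 Cells (endothelium plus PBMC, human primary) were dosed with chemical, cultured 96 h, fixed in 10% TCA and stained with 0.1% SRB. Absorbance at 560 nm gave relative protein, fitted bidirectionally relative to DMSO.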

[7] = read-out: Interferon-inducible T-cell alpha chemoattractant (ITAC), CXCL11 (gene 6373); experiment: BSK_hDFCGF_ITAC: BioMAP Diversity Plus: hDFCGF Assay for Interferon-inducible T-cell alpha chemoattractant (ITAC) Biomarker Activity (AID 2284251); conditions: primary human foreskin fibroblasts
In short: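 Primary human foreskin fibroblasts (hDFCGF system) treated for 24 h; I-TAC quantified by ELISA. Gain-direction fitting versus DMSO; parallel SRB staining of total protein flagged overt cytotoxicity.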

[8] = read-out: Intercellular Adhesion Molecule 1 (ICAM1), ICAM1 (gene 3383); experiment: BSK_BE3C_ICAM1: BioMAP Diversity Plus: BE3C Assay for Intercellular Adhesion Molecule 1 (ICAM1) Biomarker Activity (AID 2284278); conditions: primary human bronchial epithelial cells
In short: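 Human primary bronchial epithelial cultures; compound added; 24 h incubation; cell-surface ICAM-1 measured by ELISA; signal increase fitted relative to DMSO negative control.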

[9] = read-out: Epidermal growth factor receptor (EGFR), EGFR (gene 1956); experiment: BSK_BE3C_EGFR: BioMAP Diversity Plus: BE3C Assay for Epidermal growth factor receptor (EGFR) Biomarker Activity (AID 2284281); conditions: primary human bronchial epithelial cells
In short: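 Human primary bronchial epithelial cells (BE3C system) dosed with chemicals; EGFR measured by ELISA at 24 h, fitted in the positive direction relative to DMSO. Cytotoxicity tracked in parallel cultures by SRB total-protein staining.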

KRT18 (gene 3875) = experiment: BSK_BE3C_Keratin818: BioMAP Diversity Plus: BE3C Assay for Keratin 818 Biomarker Activity (AID 2284282); conditions: primary human bronchial epithelial cells
In short: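 Chemicals are added to human lung bronchial epithelial primary cells (BE3C system) and incubated 24 h. Keratin 8/18 is then measured by ELISA, with parallel SRB total-protein staining gauging overt cytotoxicity.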

[10] = read-out: Matrix Metallopeptidase 9 (MMP9), MMP9 (gene 4318); experiment: BSK_BE3C_MMP9: BioMAP Diversity Plus: BE3C Assay for Matrix Metallopeptidase 9 (MMP9) Biomarker Activity (AID 2284283); conditions: primary human bronchial epithelial cells
In short: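 ELISA read-out of MMP-9 after 24 h compound exposure of human lung bronchial epithelial primary cells (BE3C). Fit in gain direction vs DMSO negative control; total protein by SRB in parallel cultures flagged overt cytotoxicity.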

[11] = read-out: TIMP metallopeptidase inhibitor 2 (TIMP2), TIMP2 (gene 7077); experiment: BSK_hDFCGF_TIMP2: BioMAP Diversity Plus: hDFCGF Assay for TIMP metallopeptidase inhibitor 2 (TIMP2) Biomarker Activity (AID 2284289); conditions: primary human foreskin fibroblasts
In short: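 Primary human foreskin fibroblasts in the hDFCGF system, dosed for 24 h; TIMP-2 level measured by ELISA, fitted in the positive direction against DMSO; cytotoxicity checked in parallel by sulforhodamine B total protein staining.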

[12] = read-out: Thrombomodulin, THBD (gene 7056); experiment: BSK_LPS_Thrombomodulin: BioMAP Diversity Plus: LPS Assay for Thrombomodulin Biomarker Activity (AID 2284296); conditions: primary human HUVEC with PBMC
In short: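 Human umbilical vein endothelial cells co-cultured with PBMC and stimulated with LPS; cell-surface thrombomodulin measured by ELISA 24 hours after compound. Gain or loss versus DMSO; cytotoxicity checked by SRB staining in parallel cultures.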

CD69, CD69 (gene 969) = experiment: BSK_LPS_CD69: BioMAP Diversity Plus: LPS Assay for CD69 Biomarker Activity (AID 2284303); conditions: primary human HUVEC with PBMC
In short: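 Human umbilical vein endothelial cells co-cultured with PBMC under LPS stimulation, chemical exposure 24 h; cell-surface CD69 measured by ELISA and fitted in the positive direction versus DMSO.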

[13] = target: Hepatocyte nuclear factor 4-alpha (Homo sapiens) (UniProt P41235); experiment: ATG_HNF4a_TRANS: Attagene TRANS-FACTORIAL HepG2 Assay for human Hepatocyte Nuclear Factor 4 alpha (HNF4a) (AID 2282982; active = hit-call score of the fitted dose curve at least 0.9, where 1 is the maximum); conditions: HepG2 HNF4a transactivation reporter, mRNA readout
Sequence of Hepatocyte nuclear factor 4-alpha (Homo sapiens) (P41235 whole entry, looked up, the tested form may be a part): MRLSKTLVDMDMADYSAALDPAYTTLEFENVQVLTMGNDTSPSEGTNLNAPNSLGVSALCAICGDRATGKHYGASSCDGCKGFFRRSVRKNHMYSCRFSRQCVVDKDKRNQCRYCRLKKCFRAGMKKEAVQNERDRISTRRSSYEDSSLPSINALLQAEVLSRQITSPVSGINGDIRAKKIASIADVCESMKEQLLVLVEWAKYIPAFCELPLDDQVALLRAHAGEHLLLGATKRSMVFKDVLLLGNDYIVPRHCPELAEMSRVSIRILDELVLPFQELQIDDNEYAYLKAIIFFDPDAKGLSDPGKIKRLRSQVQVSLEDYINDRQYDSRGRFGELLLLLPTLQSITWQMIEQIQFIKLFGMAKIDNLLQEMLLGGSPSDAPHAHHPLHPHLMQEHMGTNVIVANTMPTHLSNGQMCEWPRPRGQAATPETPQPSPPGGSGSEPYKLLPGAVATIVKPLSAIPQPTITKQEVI
In short: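 HepG2 cells transiently transfected with HNF4a-Gal4 chimera and GAL4-UAS reporter units, dosed for 24 h. Reporter mRNA measured by RT-PCR, fluorescent primer extension and capillary electrophoresis; gain-of-signal fitted relative to DMSO.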

[14] = target: Retinoic acid receptor RXR-alpha (Homo sapiens) (UniProt P19793); experiment: ATG_RXRa_TRANS: Attagene TRANS-FACTORIAL HepG2 Assay for human Retinoid X Receptor alpha (RXRa) (AID 2283012; active = hit-call score of the fitted dose curve at least 0.9, where 1 is the maximum)
Sequence of Retinoic acid receptor RXR-alpha (Homo sapiens) (P19793 whole entry, looked up, the tested form may be a part): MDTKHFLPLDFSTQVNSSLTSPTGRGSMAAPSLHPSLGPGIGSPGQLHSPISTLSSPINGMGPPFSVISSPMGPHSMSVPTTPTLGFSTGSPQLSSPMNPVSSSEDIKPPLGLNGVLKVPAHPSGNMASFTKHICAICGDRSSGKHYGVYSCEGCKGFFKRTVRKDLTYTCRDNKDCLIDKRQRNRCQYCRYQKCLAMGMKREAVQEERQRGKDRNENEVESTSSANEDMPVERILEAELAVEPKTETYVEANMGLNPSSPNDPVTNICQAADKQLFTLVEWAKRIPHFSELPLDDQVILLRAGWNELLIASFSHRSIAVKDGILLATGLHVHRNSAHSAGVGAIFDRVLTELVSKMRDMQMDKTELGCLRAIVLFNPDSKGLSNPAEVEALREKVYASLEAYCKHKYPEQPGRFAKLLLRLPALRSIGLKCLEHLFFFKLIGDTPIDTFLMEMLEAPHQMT
In short: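 Transient transfection of human HepG2 with multiple GAL4-UAS reporter constructs; 24 h compound exposure; total RNA isolated, reverse-transcribed, PCR-amplified, 6-FAM labelled, HpaI-cut, resolved by capillary electrophoresis. Positive-direction fit versus DMSO.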

[15] = target: human Retinoid X Receptor beta (RXRb), RXRB (gene 6257) (UniProt P28702); experiment: ATG_RXRb_TRANS: Attagene TRANS-FACTORIAL HepG2 Assay for human Retinoid X Receptor beta (RXRb) (AID 2283013; active = hit-call score of the fitted dose curve at least 0.9, where 1 is the maximum)
Sequence of human Retinoid X Receptor beta (RXRb), RXRB (gene 6257) (P28702 whole entry, looked up, the tested form may be a part): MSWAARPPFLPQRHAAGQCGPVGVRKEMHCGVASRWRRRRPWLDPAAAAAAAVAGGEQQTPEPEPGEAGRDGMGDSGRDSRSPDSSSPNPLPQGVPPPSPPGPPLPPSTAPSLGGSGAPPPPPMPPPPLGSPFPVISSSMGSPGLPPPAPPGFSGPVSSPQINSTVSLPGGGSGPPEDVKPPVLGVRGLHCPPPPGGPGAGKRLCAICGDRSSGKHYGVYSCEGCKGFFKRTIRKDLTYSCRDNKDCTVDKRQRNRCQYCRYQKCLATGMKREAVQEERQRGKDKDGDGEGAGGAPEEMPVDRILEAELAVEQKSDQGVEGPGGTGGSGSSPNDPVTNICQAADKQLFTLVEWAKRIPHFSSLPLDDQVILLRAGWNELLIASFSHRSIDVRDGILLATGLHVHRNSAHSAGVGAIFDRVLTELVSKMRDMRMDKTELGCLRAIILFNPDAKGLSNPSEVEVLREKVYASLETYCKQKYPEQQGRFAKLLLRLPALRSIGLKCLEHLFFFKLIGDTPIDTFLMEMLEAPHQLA
In short: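 Transfect HepG2 with GAL4-UAS multi-reporter constructs (chimeric NR-Gal4, TRANS format); dose compound 24 h; isolate RNA, RT-PCR, FAM primer extension, HpaI digest; quantify by capillary electrophoresis; positive direction vs DMSO.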

[16] = target: human Vitamin D Receptor (VDR), VDR (gene 7421) (UniProt P11473); experiment: ATG_VDR_TRANS: Attagene TRANS-FACTORIAL HepG2 Assay for human Vitamin D Receptor (VDR) (AID 2283022; active = hit-call score of the fitted dose curve at least 0.9, where 1 is the maximum)
Sequence of human Vitamin D Receptor (VDR), VDR (gene 7421) (P11473 whole entry, looked up, the tested form may be a part): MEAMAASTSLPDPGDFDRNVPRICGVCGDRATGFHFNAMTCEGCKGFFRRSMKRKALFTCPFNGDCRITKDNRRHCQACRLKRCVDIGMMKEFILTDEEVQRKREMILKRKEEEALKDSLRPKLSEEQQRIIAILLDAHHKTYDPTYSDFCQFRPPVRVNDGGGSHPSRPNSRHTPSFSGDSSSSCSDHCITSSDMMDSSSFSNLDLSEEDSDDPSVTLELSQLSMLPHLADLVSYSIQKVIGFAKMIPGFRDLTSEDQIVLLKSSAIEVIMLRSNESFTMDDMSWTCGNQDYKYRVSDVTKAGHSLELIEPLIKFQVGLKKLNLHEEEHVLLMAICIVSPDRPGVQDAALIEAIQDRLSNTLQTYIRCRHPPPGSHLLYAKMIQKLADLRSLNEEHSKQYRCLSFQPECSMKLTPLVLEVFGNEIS
In short: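 RT-PCR/capillary electrophoresis read-out of reporter mRNA induction in transiently transfected HepG2; 24 h dosing; chimeric NR-Gal4 (TRANS format); gain-of-signal fit against DMSO baseline.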

[17] = target: Signal transducer and activator of transcription 3 (Homo sapiens) (UniProt P40763); experiment: ATG_STAT3_CIS: Attagene CIS-FACTORIAL HepG2 Assay for human Signal Transducer and Activator of Transcription 3 (STAT3) (AID 2282963); conditions: HepG2, Attagene cis-factorial STAT3 reporter transcription; actives raise or lower the signal
Sequence of Signal transducer and activator of transcription 3 (Homo sapiens) (P40763 whole entry, looked up): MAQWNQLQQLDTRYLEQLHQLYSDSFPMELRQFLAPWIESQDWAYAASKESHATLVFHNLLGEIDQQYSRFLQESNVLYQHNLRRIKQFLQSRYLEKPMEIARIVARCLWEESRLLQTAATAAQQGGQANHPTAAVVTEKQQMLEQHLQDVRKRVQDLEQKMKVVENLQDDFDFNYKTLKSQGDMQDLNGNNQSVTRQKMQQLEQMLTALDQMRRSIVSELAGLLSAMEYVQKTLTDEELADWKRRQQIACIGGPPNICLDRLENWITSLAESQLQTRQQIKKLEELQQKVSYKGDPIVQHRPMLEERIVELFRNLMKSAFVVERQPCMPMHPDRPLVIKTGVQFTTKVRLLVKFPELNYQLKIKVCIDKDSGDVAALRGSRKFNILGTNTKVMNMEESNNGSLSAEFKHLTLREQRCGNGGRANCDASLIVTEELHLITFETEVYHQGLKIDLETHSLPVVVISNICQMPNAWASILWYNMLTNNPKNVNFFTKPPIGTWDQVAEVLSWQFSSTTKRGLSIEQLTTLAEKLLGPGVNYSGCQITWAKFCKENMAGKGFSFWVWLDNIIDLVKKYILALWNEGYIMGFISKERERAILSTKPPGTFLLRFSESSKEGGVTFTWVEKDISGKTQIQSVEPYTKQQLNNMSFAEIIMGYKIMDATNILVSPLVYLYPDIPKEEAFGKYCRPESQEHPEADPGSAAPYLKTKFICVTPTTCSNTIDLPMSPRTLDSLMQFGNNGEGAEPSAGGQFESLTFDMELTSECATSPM
In short: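 HepG2 cells transiently transfected with multiple cis-element-driven reporter units report endogenous transcription factor activity. After 24 h compound exposure, reporter mRNA is measured by RT-PCR, 6-FAM labelling, HpaI digestion and capillary electrophoresis. Fitted bidirectionally versus DMSO.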

Measured: AC50

Sequence of E-selectin (Homo sapiens) (P16581 whole entry, looked up): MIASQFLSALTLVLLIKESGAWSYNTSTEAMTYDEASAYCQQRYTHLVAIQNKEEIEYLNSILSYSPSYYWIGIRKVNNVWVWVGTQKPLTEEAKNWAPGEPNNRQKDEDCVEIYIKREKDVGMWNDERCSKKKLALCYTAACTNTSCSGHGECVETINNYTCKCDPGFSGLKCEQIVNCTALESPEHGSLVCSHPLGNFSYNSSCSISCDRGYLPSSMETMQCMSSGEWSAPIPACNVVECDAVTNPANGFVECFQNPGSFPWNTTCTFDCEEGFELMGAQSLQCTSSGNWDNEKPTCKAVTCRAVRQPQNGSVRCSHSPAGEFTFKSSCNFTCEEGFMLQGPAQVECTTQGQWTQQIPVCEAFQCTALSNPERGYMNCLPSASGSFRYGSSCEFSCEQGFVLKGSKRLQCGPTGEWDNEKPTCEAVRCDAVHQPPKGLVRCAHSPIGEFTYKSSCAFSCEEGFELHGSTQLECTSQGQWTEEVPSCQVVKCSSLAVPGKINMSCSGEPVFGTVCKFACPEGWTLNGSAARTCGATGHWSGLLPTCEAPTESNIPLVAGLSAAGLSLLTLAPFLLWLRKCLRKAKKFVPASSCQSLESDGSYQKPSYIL
Sequence of Tumor necrosis factor (Homo sapiens) (P01375 whole entry, looked up): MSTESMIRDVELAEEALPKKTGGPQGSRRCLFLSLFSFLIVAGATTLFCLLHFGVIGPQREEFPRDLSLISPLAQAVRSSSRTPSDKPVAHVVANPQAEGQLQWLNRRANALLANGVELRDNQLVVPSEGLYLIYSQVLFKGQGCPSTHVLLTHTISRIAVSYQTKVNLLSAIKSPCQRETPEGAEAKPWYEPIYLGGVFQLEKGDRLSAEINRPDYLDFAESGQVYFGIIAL

CC(C)C1OCCN1CCOC(=O)NCCCCCCNC(=O)OCCN1CCOC1C(C)C (stereo not given)
not listed: [13] | [14] | [15] | [16] | [17]
inactive: all other assays above

Nc1ccc(S(=O)(=O)Nc2cnc3ccccc3n2)cc1
active: [15] 31.5 µM
inactive: [13] | [14] | [16]

O=C(C1CCCCC1)N1CC(=O)N2CCc3ccccc3C2C1 (stereo not given)
inactive: [17] | [14] | [15] | [16]

O=[N+]([O-])c1cc(S(=O)(=O)Nc2ccccc2)ccc1Nc1ccccc1
inactive: KRT18 (gene 3875)
active: [1] 5.14 µM and 5.08 µM | CD38, CD38 (gene 952) 25 µM and 26 µM | [2] 28.5 µM and 28.6 µM | [3] 12.1 µM and 19.5 µM | [4] 34.1 µM and 35.3 µM | [5] 20 µM and 14.4 µM | [6] 15 µM and 25.7 µM | [7] 27.4 µM and 24 µM | [8] 29.2 µM and 37 µM | [9] 20 µM and 19.6 µM | KRT18 (gene 3875) 32 µM | [10] 33.4 µM and 20 µM | [11] 29.8 µM and 30.3 µM | [12] 20 µM and 28.1 µM | CD69, CD69 (gene 969) 13.2 µM and 10.7 µM

CNC(=C[N+](=O)[O-])NCCSCc1csc(CN(C)C)n1
inactive: [17] | [13] | [15]

COc1ccc(C(=O)c2ccccc2O)c(O)c1
inactive: [1] | CD38, CD38 (gene 952) | [2] | [3] | [4] | [6] | [7] | [8] | [9] | KRT18 (gene 3875) | [11] | [12] | CD69, CD69 (gene 969)
active: [5] 29.5 µM and 24.6 µM | [7] 28.3 µM | [10] 10.2 µM and 17.3 µM

Oc1cccc2ccccc12
active: [6] 3.97 µM
inactive: [17] | [14] | [15] | [16] | [1] | CD38, CD38 (gene 952) | [2] | [3] | [4] | [5]

CO[Si](CCCNCCN)(OC)OC
inactive: [17] | [13] | [16]

O=C(O)c1cc(Cl)cc(Cl)c1O
inactive: [17] | [13] | [14] | [15] | [16]

CC(=O)OC(C)(C)Cc1ccccc1
inactive: [17] | [13] | [14] | [16]

COc1ccccc1Oc1c(NS(=O)(=O)c2ccc(C(C)(C)C)cc2)nc(-c2ncccn2)nc1OCCO
active: [6] 6.88 µM and 8.61 µM
not listed: [13] | [14] | [15] | [16] | [17]
inactive: all other assays above

CC(C)(C)NC(=O)[C@@H]1CN(Cc2cccnc2)CCN1C[C@@H](O)C[C@@H](Cc1ccccc1)C(=O)N[C@H]1c2ccccc2C[C@H]1O
inactive: [17] | [14] | [15] | [16]

COc1cccc(OC)c1C(=O)O
inactive: [13] | [15] | [16]

COc1ccc2ccccc2c1
inactive: [17] | [15]
